Experimental data taken from ChEMBL document CHEMBL2218924, “A broad activity screen in support of a chemogenomic map for kinase signalling research and drug discovery” (Biochem J, 2013).

Assays:
[1] = target: T1, Ephrin type-B receptor 1 (Homo sapiens) (UniProt P54762); settings: at 10 µM
T1 sequence (whole entry): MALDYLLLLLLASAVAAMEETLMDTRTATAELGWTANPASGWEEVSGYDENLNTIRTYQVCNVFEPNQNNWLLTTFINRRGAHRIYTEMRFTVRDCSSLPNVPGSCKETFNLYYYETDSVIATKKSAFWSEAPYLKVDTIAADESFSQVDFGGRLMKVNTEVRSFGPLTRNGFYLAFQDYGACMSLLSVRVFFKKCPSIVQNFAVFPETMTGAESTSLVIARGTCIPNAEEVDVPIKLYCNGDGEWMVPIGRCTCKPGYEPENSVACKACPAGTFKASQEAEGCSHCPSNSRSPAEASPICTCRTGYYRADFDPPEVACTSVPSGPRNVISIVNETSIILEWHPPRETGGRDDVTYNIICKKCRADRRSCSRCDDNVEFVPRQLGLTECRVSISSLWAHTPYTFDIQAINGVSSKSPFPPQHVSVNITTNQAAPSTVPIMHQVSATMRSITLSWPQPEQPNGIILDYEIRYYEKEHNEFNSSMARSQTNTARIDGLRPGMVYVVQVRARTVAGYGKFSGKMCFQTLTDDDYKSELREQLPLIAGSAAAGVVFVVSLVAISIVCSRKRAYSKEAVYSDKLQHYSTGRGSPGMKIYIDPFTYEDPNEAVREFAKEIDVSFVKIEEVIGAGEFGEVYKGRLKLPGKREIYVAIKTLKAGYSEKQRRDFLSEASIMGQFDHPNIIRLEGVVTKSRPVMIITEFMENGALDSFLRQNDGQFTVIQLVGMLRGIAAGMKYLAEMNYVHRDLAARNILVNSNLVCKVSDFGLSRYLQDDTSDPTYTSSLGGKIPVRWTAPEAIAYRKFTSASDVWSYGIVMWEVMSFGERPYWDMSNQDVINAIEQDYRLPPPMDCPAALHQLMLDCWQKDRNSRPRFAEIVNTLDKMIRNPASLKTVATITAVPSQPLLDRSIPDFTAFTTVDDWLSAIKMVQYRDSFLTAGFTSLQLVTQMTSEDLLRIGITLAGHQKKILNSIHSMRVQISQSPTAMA

[2] = target: T2, Ephrin type-B receptor 2 (Homo sapiens) (UniProt P29323); settings: at 1 µM
T2 sequence (whole entry): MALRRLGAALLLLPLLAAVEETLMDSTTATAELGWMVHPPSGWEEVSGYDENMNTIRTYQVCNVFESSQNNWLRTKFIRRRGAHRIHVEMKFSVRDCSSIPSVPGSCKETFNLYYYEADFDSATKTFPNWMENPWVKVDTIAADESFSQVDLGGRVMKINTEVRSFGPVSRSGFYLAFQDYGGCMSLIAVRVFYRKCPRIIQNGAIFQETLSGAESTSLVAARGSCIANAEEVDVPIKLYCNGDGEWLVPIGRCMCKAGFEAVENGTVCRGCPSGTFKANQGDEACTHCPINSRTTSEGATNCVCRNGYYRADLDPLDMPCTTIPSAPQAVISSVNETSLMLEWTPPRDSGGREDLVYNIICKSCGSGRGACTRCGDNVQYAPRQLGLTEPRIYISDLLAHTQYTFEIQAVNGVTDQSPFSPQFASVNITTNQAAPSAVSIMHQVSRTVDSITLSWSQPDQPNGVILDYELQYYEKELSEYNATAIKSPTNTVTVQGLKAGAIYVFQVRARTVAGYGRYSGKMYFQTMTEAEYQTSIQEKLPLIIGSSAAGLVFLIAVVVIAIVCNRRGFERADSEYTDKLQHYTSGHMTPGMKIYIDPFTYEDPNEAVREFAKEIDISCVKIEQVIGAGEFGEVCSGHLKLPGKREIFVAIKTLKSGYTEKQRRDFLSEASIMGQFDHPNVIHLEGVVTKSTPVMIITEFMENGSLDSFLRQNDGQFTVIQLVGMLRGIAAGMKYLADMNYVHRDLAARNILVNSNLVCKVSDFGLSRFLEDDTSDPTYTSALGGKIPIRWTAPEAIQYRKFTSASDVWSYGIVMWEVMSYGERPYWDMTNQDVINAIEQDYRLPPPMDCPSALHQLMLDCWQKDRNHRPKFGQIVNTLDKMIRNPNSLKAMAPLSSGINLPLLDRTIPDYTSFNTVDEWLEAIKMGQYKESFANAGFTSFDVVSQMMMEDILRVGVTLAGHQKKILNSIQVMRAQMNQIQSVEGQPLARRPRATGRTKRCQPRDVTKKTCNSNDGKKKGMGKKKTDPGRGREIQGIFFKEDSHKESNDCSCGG

[3] = target: T2, Ephrin type-B receptor 2 (Homo sapiens); settings: at 10 µM
[4] = target: T3, Ephrin type-B receptor 3 (Homo sapiens) (UniProt P54753); settings: at 1 µM
T3 sequence (whole entry): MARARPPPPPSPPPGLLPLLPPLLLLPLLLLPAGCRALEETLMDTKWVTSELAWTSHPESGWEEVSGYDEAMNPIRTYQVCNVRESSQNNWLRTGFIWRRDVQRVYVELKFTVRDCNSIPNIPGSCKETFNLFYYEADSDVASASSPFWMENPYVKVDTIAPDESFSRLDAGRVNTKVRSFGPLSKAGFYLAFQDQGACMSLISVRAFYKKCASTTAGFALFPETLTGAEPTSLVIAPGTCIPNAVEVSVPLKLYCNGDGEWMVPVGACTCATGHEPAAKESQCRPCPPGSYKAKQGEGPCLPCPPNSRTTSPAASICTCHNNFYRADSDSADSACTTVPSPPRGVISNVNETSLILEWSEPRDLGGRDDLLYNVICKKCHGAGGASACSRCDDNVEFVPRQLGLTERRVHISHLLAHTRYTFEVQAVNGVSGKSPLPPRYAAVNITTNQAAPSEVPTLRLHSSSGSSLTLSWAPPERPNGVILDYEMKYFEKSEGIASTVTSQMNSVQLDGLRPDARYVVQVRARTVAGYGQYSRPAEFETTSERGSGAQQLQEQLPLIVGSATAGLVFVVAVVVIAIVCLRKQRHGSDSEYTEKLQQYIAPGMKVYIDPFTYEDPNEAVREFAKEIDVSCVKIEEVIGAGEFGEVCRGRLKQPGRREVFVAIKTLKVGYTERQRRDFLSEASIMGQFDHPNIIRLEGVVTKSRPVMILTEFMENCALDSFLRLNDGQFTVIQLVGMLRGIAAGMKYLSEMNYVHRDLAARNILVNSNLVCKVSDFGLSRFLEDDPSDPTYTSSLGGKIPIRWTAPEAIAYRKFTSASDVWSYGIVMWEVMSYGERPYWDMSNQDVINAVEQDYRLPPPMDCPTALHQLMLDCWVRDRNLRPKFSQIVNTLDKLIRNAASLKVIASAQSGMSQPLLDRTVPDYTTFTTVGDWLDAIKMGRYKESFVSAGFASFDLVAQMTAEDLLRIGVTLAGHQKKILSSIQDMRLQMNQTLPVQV

[5] = target: T3, Ephrin type-B receptor 3 (Homo sapiens); settings: at 10 µM
[6] = target: T4, Ephrin type-B receptor 4 (Homo sapiens) (UniProt P54760); settings: at 1 µM
T4 sequence (whole entry): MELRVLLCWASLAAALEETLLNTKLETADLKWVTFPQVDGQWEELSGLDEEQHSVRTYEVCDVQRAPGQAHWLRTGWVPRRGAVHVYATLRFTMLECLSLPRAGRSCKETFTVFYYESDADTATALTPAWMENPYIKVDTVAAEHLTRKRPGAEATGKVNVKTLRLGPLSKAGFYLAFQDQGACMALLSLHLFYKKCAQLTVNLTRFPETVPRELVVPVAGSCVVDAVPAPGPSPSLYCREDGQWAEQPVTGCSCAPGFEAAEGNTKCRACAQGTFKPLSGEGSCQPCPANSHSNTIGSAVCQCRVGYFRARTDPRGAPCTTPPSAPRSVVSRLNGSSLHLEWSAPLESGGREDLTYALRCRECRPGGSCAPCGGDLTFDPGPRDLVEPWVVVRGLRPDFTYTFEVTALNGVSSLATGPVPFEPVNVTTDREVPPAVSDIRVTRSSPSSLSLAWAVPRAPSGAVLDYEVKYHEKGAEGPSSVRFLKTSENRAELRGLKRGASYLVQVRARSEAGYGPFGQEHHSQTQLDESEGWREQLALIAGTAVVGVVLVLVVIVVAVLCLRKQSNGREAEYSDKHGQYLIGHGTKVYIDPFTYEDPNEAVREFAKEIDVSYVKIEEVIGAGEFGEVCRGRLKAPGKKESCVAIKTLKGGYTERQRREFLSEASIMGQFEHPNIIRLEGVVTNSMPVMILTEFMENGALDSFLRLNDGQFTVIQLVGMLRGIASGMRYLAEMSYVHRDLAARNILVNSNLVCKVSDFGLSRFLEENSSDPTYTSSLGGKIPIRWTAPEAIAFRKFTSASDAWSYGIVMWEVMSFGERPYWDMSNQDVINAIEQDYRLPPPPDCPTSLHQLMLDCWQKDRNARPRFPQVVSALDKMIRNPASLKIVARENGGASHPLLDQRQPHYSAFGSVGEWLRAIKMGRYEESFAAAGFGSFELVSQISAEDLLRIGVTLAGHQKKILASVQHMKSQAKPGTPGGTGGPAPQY

[7] = target: T4, Ephrin type-B receptor 4 (Homo sapiens); settings: at 10 µM
[8] = target: Receptor tyrosine-protein kinase erbB-4 (Homo sapiens) (UniProt Q15303); settings: at 1 µM
Chain of Receptor tyrosine-protein kinase erbB-4 (Homo sapiens) (Q15303 whole entry): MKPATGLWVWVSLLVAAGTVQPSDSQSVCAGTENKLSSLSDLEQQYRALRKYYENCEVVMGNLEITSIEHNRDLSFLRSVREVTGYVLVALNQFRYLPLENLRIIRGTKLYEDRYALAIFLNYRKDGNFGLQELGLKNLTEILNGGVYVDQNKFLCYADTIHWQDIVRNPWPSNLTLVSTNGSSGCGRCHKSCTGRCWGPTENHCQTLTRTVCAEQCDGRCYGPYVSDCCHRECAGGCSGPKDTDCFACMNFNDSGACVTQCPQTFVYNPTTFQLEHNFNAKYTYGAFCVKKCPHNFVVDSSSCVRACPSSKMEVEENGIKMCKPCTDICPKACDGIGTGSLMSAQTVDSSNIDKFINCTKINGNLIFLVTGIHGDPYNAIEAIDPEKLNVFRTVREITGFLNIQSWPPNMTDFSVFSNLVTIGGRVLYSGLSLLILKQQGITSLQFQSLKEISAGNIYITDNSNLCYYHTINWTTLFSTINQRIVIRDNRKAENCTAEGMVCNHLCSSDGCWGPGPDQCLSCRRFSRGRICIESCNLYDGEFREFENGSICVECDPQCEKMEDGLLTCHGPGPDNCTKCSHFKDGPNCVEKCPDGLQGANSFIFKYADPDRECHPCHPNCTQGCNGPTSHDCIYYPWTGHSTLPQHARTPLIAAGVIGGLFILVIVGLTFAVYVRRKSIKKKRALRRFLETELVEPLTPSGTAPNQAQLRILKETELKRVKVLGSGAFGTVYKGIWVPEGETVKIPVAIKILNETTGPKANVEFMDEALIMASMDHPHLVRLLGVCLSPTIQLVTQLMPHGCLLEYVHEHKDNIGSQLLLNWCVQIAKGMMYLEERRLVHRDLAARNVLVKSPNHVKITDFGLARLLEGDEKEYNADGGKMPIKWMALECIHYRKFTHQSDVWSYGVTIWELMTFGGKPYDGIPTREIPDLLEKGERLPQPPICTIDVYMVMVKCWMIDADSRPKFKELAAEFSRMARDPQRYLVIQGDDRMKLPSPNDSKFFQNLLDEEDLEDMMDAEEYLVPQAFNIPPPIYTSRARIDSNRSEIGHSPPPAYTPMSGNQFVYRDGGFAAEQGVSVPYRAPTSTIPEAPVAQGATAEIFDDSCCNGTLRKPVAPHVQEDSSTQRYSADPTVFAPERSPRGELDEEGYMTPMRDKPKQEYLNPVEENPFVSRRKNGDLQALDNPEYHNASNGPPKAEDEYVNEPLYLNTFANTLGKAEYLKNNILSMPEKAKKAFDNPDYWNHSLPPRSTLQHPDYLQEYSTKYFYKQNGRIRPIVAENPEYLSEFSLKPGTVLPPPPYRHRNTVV

[9] = target: Receptor tyrosine-protein kinase erbB-4 (Homo sapiens) (UniProt Q15303); settings: at 10 µM
[10] = target: Focal adhesion kinase 1 (Homo sapiens) (UniProt Q05397); settings: at 1 µM
Chain of Focal adhesion kinase 1 (Homo sapiens) (Q05397 2-1052 limits assumed): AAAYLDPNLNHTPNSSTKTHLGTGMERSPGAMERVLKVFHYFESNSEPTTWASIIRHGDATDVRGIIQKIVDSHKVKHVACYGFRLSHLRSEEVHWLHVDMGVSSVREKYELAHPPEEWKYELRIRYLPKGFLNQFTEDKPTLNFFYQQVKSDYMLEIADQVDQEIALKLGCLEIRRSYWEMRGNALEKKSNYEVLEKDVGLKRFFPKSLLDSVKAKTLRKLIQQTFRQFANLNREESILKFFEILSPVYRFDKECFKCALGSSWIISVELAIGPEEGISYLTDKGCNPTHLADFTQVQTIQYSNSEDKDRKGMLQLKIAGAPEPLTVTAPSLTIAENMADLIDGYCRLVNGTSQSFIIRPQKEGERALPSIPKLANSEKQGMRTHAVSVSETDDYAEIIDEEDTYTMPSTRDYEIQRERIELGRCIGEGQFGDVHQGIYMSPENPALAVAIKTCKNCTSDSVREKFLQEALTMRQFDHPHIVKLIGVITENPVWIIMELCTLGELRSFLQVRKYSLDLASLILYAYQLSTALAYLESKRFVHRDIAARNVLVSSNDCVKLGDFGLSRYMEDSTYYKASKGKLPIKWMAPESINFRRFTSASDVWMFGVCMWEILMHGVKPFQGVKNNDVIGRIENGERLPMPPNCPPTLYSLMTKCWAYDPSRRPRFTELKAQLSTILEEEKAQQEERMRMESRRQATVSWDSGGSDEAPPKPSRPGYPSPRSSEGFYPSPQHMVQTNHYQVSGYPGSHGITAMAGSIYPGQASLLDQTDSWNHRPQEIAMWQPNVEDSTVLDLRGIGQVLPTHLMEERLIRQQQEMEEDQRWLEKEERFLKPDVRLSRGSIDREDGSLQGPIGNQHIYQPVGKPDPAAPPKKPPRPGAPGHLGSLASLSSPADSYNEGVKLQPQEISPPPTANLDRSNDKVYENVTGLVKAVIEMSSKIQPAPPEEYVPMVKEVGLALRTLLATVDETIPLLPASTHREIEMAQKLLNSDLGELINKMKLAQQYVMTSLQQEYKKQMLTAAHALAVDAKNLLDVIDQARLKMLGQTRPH

Compound: CO[C@H]1C[C@@H]2CC[C@@H](C)[C@@](O)(O2)C(=O)C(=O)N2CCCC[C@H]2C(=O)O[C@H]([C@H](C)C[C@@H]2CC[C@@H](O)[C@H](OC)C2)CC(=O)[C@H](C)/C=C(\C)[C@@H](O)[C@@H](OC)C(=O)[C@H](C)C[C@H](C)/C=C/C=C/C=C/1C
- residual activity [1]: 105%
- residual activity [2]: 121%
- residual activity [3]: 105%
- residual activity [4]: 100% (inactive)
- residual activity [5]: 57%
- residual activity [6]: 112%
- residual activity [7]: 147%
- residual activity [8]: 106%
- residual activity [9]: 130%
- residual activity [10]: 118%
